In the supplement of paper PMC11001985:

Compound: C#CCNC(=O)CCSSCCC(=O)NCCc1ccc(C=O)c(C=O)c1
Test: lysine labeling ratio R10:1 (500 µM / 50 µM probe), SILAC-ABPP in living cells; higher = lower intrinsic lysine reactivity toward the probe, active = 2 or less
Details: HeLa; probe concentrations 500 vs 50 µM
How it was run: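 An alkyne-tagged lysine probe with a disulfide linker labelled living HeLa cells in PBS at room temperature at either 50 µM or 500 µM, using SILAC light and heavy cells in forward and reverse label swaps. Lysates were mixed, clicked to biotin-azide, trypsin-digested, enriched on neutravidin, DTT-released, alkylated and measured by LC-MS/MS on a TIMS-TOF Pro. Each lysine's R is the filtered median high-probe/low-probe MS1 peptide ratio, combined as the median over forward and reverse replicates, with 20 as the upper limit.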

UniProt P07942, sequence (P07942 whole entry): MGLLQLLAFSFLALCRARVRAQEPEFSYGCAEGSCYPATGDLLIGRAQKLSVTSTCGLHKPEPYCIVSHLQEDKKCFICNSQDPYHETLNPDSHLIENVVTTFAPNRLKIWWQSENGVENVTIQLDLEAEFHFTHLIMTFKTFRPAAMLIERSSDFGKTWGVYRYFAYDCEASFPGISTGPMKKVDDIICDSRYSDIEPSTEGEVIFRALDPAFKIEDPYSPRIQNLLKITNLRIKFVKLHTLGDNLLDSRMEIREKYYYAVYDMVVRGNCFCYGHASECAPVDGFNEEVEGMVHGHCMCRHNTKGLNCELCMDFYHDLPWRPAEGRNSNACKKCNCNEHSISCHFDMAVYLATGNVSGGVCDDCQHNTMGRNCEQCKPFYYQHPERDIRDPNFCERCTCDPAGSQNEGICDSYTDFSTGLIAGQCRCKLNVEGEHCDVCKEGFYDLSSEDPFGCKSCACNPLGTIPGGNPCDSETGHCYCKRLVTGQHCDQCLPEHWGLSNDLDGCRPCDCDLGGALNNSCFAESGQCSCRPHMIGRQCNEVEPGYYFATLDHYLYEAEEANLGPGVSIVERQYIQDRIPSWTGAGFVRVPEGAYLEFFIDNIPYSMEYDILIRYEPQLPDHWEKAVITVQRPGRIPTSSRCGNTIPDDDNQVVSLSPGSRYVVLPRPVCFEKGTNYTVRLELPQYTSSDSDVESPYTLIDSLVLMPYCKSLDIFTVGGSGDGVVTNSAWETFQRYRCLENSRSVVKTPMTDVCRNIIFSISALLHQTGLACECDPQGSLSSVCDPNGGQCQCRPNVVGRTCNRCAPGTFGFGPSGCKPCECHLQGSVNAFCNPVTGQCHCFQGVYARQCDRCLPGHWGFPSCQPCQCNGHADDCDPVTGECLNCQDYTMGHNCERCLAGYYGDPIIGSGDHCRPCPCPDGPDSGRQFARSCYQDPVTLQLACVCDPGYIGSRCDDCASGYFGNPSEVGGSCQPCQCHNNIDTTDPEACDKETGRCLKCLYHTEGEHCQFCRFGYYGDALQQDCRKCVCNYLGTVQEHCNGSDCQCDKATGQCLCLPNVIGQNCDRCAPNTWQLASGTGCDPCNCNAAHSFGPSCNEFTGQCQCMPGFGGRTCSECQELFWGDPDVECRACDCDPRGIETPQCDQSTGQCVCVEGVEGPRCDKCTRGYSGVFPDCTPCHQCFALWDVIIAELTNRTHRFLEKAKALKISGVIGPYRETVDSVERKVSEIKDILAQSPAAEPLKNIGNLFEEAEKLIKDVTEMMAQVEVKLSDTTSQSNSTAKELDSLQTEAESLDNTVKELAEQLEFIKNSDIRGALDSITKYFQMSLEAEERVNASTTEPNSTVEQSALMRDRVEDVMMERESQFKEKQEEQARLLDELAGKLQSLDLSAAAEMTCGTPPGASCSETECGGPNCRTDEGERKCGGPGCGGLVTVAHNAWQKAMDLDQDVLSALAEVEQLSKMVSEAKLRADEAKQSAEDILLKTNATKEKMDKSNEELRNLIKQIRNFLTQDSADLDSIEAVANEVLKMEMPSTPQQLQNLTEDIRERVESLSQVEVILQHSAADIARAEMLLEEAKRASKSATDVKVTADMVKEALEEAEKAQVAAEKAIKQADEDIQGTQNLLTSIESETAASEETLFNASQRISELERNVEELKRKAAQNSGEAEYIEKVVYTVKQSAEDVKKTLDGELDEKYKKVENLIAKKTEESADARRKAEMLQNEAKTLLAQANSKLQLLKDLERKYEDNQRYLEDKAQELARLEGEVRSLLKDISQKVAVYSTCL
UniProt P08727, sequence (P08727 whole entry): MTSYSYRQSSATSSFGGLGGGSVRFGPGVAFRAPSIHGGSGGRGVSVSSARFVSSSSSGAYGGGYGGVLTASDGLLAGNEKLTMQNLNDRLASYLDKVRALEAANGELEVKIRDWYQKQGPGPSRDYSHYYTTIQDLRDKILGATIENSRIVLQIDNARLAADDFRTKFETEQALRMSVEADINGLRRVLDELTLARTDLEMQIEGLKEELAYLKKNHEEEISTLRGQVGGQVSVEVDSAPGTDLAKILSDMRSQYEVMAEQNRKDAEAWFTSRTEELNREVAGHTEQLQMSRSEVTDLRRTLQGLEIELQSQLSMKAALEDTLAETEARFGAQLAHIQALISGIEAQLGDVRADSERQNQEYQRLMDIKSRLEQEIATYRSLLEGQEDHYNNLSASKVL
UniProt P52272, sequence (P52272 whole entry): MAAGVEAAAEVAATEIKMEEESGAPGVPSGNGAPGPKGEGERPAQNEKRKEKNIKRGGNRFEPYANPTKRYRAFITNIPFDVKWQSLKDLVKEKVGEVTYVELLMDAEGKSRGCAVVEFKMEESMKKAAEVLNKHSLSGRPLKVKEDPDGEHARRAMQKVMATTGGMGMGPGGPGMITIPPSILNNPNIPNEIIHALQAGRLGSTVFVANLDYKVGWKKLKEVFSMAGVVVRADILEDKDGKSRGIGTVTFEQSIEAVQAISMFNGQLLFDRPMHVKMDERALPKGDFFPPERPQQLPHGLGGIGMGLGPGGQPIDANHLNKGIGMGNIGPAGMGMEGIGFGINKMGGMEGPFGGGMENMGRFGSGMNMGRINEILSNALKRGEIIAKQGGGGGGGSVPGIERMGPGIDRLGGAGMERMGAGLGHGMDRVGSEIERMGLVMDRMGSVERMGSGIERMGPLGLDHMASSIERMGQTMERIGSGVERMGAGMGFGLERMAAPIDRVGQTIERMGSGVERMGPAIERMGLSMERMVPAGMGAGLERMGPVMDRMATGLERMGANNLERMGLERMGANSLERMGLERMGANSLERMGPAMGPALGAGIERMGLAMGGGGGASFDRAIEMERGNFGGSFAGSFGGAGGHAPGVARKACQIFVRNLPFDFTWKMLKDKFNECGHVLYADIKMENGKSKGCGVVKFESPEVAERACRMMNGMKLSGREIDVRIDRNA
UniProt P00533, sequence (P00533 whole entry): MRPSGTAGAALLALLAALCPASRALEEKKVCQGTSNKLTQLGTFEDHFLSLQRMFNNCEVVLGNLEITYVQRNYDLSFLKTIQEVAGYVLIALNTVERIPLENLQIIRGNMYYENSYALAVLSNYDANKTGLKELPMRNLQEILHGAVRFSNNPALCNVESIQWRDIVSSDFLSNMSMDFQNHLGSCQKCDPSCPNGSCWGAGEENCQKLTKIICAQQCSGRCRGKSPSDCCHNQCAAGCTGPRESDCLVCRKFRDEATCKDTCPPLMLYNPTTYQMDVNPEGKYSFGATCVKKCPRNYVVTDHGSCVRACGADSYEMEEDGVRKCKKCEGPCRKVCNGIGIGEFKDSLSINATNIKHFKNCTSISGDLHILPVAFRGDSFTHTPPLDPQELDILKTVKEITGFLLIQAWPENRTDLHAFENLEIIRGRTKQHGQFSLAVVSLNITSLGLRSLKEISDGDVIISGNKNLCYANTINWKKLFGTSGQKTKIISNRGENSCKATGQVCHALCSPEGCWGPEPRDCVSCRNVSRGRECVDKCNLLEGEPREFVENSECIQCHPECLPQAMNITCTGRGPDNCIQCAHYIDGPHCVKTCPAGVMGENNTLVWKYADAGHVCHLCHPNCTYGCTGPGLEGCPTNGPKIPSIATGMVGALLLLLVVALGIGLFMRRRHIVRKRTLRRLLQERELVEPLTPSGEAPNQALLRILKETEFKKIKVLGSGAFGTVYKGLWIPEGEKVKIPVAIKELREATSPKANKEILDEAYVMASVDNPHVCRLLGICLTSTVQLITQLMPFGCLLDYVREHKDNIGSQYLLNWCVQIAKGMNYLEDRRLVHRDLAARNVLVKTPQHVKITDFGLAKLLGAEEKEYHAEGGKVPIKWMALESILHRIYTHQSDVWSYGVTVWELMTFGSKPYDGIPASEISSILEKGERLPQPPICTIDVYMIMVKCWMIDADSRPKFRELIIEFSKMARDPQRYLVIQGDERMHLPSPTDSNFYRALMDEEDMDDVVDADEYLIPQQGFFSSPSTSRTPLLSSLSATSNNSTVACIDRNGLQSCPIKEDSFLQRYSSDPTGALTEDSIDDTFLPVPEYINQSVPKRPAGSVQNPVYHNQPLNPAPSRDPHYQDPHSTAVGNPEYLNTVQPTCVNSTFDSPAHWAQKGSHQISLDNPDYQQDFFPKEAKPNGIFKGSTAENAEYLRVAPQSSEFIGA
UniProt P78371, sequence (P78371 whole entry): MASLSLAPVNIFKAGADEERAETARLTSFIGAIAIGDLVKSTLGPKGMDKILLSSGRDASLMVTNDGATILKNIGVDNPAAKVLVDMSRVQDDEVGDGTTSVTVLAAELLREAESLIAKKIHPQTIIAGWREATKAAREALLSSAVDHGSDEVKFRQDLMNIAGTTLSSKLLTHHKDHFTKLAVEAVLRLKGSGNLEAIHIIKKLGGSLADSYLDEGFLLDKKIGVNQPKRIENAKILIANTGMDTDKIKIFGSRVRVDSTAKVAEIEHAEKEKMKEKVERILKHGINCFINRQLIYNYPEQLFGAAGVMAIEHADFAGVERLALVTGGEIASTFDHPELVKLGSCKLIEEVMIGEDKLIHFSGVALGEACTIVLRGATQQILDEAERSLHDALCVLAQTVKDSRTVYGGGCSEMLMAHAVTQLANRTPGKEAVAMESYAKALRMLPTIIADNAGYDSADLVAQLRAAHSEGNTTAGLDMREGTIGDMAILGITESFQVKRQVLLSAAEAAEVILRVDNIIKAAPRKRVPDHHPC
UniProt P09651, sequence (P09651 whole entry): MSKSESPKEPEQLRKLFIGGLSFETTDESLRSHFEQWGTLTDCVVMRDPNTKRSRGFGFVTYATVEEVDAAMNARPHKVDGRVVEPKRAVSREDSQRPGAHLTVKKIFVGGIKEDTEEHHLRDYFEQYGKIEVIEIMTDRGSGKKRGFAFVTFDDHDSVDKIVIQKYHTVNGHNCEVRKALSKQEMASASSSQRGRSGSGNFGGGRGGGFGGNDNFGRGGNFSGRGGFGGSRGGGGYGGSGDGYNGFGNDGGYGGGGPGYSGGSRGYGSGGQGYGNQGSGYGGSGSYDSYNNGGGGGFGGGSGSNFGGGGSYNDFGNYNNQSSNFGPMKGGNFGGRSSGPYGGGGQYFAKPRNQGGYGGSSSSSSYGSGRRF

Lysine labeling ratio R10:1, active:
MSLN (lysine site: K307) (UniProt Q13421) 1.74, LMO7 (lysine site: K1455) (UniProt Q8WWI1) 1.37, RALA (lysine site: K159) (UniProt P11233) 0.885, APOA4 (lysine site: K79) (UniProt P06727) 1.22, GPC1 (lysine site: K461) (UniProt P35052) 1.89, FRAS1 (lysine site: K2396) (UniProt Q86XX4) 1.59, EFNB2 (lysine site: K163) (UniProt P52799) 1.53, ANPEP (lysine site: K836) (UniProt P15144) 0.79, RPS19 (lysine site: K115) (UniProt P39019) 1.86, FRAS1 (lysine site: K1164) (UniProt Q86XX4) 1.34, UniProt Q13275 (lysine site: K239) 1.5, CD109 (lysine site: K1018) (UniProt Q6YHK3) 1.99, AHNAK (lysine site: K134) (UniProt Q09666) 1.99

Lysine labeling ratio R10:1, inactive:
STMN1 (lysine site: K128) (UniProt P16949) 2.8, HNRNPM (lysine site: K145) (UniProt P52272) 2.08, Q95604 (lysine site: K145) (UniProt P10321) 2.39, SDC4 (lysine site: K114) (UniProt P31431) 3.81, ANXA1 (lysine site: K287) (UniProt P04083) 2.78, VASN (lysine site: K133) (UniProt Q6EMK4) 4.74, TMED9 (lysine site: K95) (UniProt Q9BVK6) 4.55, DDX5 (lysine site: K207) (UniProt P17844) 4.37, UniProt Q9BS26 (lysine site: K130) 2.57, HNRNPA1 (lysine site: K350) (UniProt P09651) 3.42, THBS1 (lysine site: K50) (UniProt P07996) 4.26, CLTC (lysine site: K1612) (UniProt Q00610) 4.67, LAMB1 (lysine site: K1495) (UniProt P07942) 4.06, SLC3A2 (lysine site: K217) (UniProt P08195) 7.33, DDX3X (lysine site: K491) (UniProt O00571) 2.59, PPL (lysine site: K1151) (UniProt O60437) 3.53, EGFR (lysine site: K327) (UniProt P00533) 5.84, UniProt P08727 (lysine site: K265) 3.48, CCT3 (lysine site: K78) (UniProt P49368) 4.07, MET (lysine site: K189) (UniProt P08581) 3.58, LAMB1 (lysine site: K1492) (UniProt P07942) 4.06, CCT2 (lysine site: K230) (UniProt P78371) 3.3, IGF1R (lysine site: K887) (UniProt P08069) 3.44, CDH2 (lysine site: K699) (UniProt P19022) 10.6, GPI (lysine site: K366) (UniProt P06744) 2.81, UniProt P62851 (lysine site: K114) 2.69, UniProt P08727 (lysine site: K370) 3.4
